G9a block: inhibitors of human histone lysine methyltransferase G9a. Q96KQ7. G9a H3K9 monomethylation, AlphaScreen, 2 h. Potency, µM (doses to about 102 µM), for the others: top-dose activity, negative = inhibition, most hits filed as inhibitors. hit rate 8.8% among 350,000. AID 504332; note: potency is the fitted concentration of half-maximal effect; % is set by controls: 0 for no effect and ±100 for the full control effect; nearly all actives have a fitted effect of over 75% in size
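Chemiluminescent proximity detection of H3K9 monomethylation, read after 10 min bead incubation in the dark. Reaction: 20 nM G9a, 500 nM biotin-H3K9 peptide, 20 uM SAM cofactor, 2 h, room temperature, following 15 min enzyme-compound preincubation.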
HP1b binding inh: blocks HP1-beta chromodomain binding to methylated histone tails; P83916; AlphaScreen HP1-beta / biotin-H3K9me3 peptide binding; Potency, µM (highest dose often 114 µM), for inactives: at the top dose activity change, negative = inhibition, most hits filed as inhibitors; hit rate 0.56% among 390,000; AID 540317; note: potency is the fitted concentration of half-maximal effect; nearly all actives have a fitted effect of over 70% in size
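Compound inhibition of the preformed complex between 50 nM HP1-beta and 50 nM biotinylated H3K9me3 peptide was read by AlphaScreen. Buffer was PBS pH 7.4 with 0.01% Tween-20. Incubations ran 30 min at room temperature, with 10 ug/mL donor/acceptor beads.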
PLK1 PBD block: PLK1 (human) polo-box domain binding inhibition; hit rate 2.8% among 360,000; Potency, µM, for the others: max response, negative = inhibition, most hits filed as inhibitors; P53350; Plk1 PBD binding of FITC phosphopeptide, fluorescence polarization; note: potency is the fitted concentration of half-maximal effect; series mostly up to about 57 µM; % is set by controls: 0 for no effect and ±100 for the full control effect; nearly all actives have a fitted effect of over 65% in size
PI5P4Ka inh: inhibitors of human PI5P4K alpha; P48426; PI5P4Kalpha enzyme, ADP-Glo luminescence, 60 min; active compounds read low; max response, %; hit rate 1.2% among 330,000; AID 652105; active = max response of -50% or lower; inconclusive = between -30% and -50%; inactive = -30% or higher; note: value at the top dose of about 77 µM; % is set by controls: 0 for no effect and ±100 for the full control effect
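Single end-point luminescence (ADP-Glo) quantified ADP from PI5P4Kalpha turnover; ATP 5 microM final, 1 h at RT, 0.1% CHAPS and 0.28 mM EGTA in HEPES pH 7.4.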
JMJD2A Tudor inh: JMJD2A Tudor domain (human) inhibition. AlphaScreen JMJD2A-Tudor / H3K4me3 peptide binding. AID 504339. Potency, µM (series often up to 114 µM), without a hit: at the highest dose activity change, negative = inhibition, usual class: inhibitors. hit rate 4.4% among 390,000; note: potency is the fitted concentration of half-maximal effect; % is set by controls: 0 for no effect and ±100 for the full control effect; nearly all actives have a fitted effect of over 50% in size
BAZ2B block: inhibitors of human BAZ2B bromodomain; Potency, µM (doses to about 114 µM), for the others: top-dose activity change, negative = inhibition, actives largely listed as inhibitors; hit rate 4.4% among 360,000; AlphaScreen BAZ2B-H3K14Ac peptide displacement; AID 504333; note: potency is the fitted concentration of half-maximal effect; % is set by controls: 0 for no effect and ±100 for the full control effect; nearly all actives have a fitted effect of over 60% in size
Target sequence (Q9UIF8 whole entry, looked up): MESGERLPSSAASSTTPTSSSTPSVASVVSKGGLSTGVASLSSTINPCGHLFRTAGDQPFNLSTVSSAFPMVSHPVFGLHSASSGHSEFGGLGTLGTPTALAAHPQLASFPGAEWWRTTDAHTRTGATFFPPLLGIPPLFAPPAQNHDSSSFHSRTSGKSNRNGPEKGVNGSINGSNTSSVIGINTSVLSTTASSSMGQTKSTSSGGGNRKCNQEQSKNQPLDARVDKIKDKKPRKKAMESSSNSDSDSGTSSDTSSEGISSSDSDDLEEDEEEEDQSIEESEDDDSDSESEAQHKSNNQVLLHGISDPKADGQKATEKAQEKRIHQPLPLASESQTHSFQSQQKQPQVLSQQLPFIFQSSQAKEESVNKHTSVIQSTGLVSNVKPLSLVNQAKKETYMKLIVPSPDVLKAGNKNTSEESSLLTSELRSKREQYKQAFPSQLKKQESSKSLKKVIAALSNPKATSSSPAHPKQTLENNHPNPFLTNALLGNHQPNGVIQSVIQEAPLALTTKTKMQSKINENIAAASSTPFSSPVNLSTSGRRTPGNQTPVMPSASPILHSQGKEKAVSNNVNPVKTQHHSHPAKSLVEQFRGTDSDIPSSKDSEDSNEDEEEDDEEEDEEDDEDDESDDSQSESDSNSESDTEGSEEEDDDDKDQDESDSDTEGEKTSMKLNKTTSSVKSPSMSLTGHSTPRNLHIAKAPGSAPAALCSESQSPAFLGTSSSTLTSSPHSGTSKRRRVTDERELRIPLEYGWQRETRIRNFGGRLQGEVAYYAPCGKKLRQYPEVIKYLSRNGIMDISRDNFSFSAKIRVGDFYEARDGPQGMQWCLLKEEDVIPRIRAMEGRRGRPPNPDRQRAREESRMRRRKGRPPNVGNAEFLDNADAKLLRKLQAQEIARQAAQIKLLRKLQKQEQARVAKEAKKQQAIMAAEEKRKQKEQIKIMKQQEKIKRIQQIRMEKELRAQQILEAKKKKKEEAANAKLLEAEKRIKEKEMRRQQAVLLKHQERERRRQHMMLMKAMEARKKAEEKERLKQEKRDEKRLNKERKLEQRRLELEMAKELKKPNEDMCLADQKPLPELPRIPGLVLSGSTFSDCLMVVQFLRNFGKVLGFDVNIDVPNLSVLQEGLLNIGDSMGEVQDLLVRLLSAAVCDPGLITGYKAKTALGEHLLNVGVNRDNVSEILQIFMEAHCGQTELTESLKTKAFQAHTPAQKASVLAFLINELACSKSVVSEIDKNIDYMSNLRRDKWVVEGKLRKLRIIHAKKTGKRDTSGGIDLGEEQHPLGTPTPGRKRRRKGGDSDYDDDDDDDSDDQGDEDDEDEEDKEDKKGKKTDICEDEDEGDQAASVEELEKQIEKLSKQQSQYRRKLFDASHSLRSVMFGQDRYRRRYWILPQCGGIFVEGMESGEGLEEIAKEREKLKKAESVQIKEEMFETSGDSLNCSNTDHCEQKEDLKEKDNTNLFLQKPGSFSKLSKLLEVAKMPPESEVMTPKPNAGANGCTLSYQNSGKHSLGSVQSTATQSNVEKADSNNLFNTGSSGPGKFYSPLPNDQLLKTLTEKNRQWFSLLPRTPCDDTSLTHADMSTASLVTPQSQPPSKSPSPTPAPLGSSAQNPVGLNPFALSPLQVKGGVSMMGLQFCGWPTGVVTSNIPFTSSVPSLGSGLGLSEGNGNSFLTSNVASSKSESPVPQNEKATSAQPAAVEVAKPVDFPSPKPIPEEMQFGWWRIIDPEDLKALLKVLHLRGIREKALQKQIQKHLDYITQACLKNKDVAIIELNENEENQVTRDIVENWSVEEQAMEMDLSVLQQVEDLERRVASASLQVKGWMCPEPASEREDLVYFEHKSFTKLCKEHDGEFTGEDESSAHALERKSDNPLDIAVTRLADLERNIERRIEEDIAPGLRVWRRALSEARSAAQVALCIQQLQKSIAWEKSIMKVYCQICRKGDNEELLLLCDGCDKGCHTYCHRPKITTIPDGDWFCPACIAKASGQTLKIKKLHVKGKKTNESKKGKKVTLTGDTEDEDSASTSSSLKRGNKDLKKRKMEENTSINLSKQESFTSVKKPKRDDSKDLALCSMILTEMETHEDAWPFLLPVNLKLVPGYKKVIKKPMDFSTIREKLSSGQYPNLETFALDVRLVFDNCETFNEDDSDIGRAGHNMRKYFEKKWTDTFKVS
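AlphaScreen displacement of biotin-H3(5-23)K14Ac peptide (50 nM final) from BAZ2B (50 nM final) in PBS pH 7.4, 0.01% Tween-20; complex preformed 30 min RT, then compounds (top 110 uM) 30 min RT, beads 20 min dark.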
Starred values were filed as active, the others as inactive; ? = inconclusive; . = no result given; [ ] = dose if it differs, or a comment. A selection: hits, their analogues and other compounds. The true share with any hit is near 12%. Unless noted, calls come from the whole dose curve; as a rule, active = well fitted curve in the direction sought with a large enough effect; inconclusive = small, poorly fitted or top-dose-only effect, or another doubt; inactive = no such curve, though single readings can be large; an effect the other way counts as inactive or inconclusive.

SMILES | G9a block | HP1b binding inh | PLK1 PBD block | PI5P4Ka inh | JMJD2A Tudor inh | BAZ2B block
COc1ccc(C(O)c2nc(-c3ccncc3)cs2)cc1 (stereo not drawn) | . | . | -6% | 1 | . | .
Cn1cccc1Cc1nnc(SCC(=O)N2CCCC2)n1CCc1ccccc1 | ? | 12% | -5% | 0 | -26% | ?
Nc1[nH]c(N=NC(=O)c2ccc(F)cc2)c2ccccc12 | 8% | 18% | -12% | -25 | -23% | ?
COCCNS(=O)(=O)c1ccc2c(c1)n(C)c(=O)n2C | 4.5µM* | 13% | -7% | . | -9% | -10%
O=C1CCN(C(=O)c2ccc(Cl)cc2)N1 | 13µM* | 9% | -11% | -1 | 89µM* | 56µM*
COc1cc(OC)cc(C(=O)N2CCC(N3CCN(c4ccccc4OC)CC3)CC2)c1 | 7.9µM* | ? | -1% | -15 | 1.1µM* | 50µM*
Cc1ccc(S(=O)(=O)CNC(=O)c2ccccc2)cc1 | ? | 66% | -18% | 1 | 1% | -34%
CCNc1ncc2nc(-c3cccs3)c(=O)n(CCC#N)c2n1 | -14%[0.501 µM] | . | . | . | . | .
CCn1cc(S(=O)(=O)c2cccc(Cl)c2)c(=O)c2cc(F)c(N3CCN(C)CC3)cc21 | -5%[59 µM] | 38% | . | . | -5% | 2%
Cc1noc(C)c1C(=O)N1CCC1(C)C(=O)NS(=O)(=O)c1ccccc1Cl (stereo not drawn) | . | . | 4% | -6 | . | .
COc1ccc(C2CC(=O)Oc3ccc(OC)cc32)cc1 (stereo not drawn) | . | 46% | -7% | -1 | -3% | .
CN(CCc1ccccn1)C(=O)CC1C(=O)NCCN1Cc1ccccc1C(F)(F)F (stereo not drawn) | ? | 22% | -3% | -3 | -7% | -11%
CCC1(C)Cc2c(C#N)c(N)sc(=S)c2CO1 (stereo not drawn) | ? | ? | -20% | -5 | ? | ?
O=C(COc1ccccc1O)Nc1ccccc1Cl | -60%[2.33 µM] | 27% | -11% | 0 | 12% | 6%
CSc1cccc(N2CC(C(=O)N(CC(C)C)c3c(N)n(Cc4ccccc4)c(=O)[nH]c3=O)CC2=O)c1 (stereo not drawn) | 40µM* | 26% | -15% | -28 | -29% | ?
CCOC(=O)c1c(Oc2ccc(OC)cc2)nnc(-c2ccccc2)c1-c1ccccc1 | -19%[59 µM] | 39% | . | . | -19% | -13%
COc1cccc(C(=O)N2CCN(Cc3ccc4c(c3)OCO4)CC2)c1OC | ? | -36% | -11% | -3 | 7.9µM* | 79µM*
O=C(c1nc2ccc(Cl)cn2c1CN1CCC(CO)CC1)N1CCc2ccccc2C1 | 93% | 37% | -1% | 8 | -10% | 3%
O=C(O)C1CCN(S(=O)(=O)c2cccc3nonc23)CC1 | 15% | 31% | -1% | -7 | 14% | -15%
C/C(CCN1CCc2nc(-c3ccccc3)c(-c3ccccc3)cc2C1)=N\O[C@H](C)c1cn([C@H](CO)Cc2ccccc2)nn1 | 50µM* | . | . | . | . | -34%
C=C1c2cccc(OC)c2O[C@H](C(=O)OCC)[C@@H]1CCC(C)C | 32µM* | . | . | . | . | .
O=C(COC(=O)c1cc(S(=O)(=O)N2CCOCC2)c(Cl)cc1Cl)NC1CC1 | 0.63µM* | 4% | -3% | 2 | -11% | -4%
COc1ccc(CCNC(=O)c2c(C)oc3ncnc(N4CCOCC4)c23)c(OC)c1 | -4%[59 µM] | 26% | . | . | -9% | 5%[57.1 µM]
CN(C)c1ccc(/C(=N\O)c2ccccc2)cc1 | 14µM* | -35% | -6% | . | 50µM* | -10%
Cc1ccccc1Nc1nc(=O)c2cc([N+](=O)[O-])ccc2s1 | 35µM* | 8% | -13% | -12 | -8% | 21%
SMILES | G9a block | HP1b binding inh | PLK1 PBD block | PI5P4Ka inh | JMJD2A Tudor inh | BAZ2B block
COC(=O)[C@@H]1[C@@H](C#N)C2(c3ccccc3-c3ccccc32)N(c2ccc(Cl)cc2)N1C#N | ? | ? | ? | 2 | 18µM* | ?
O=C(c1ccc2ccccc2c1)N1CCN(c2ccc([N+](=O)[O-])c(N3CCOCC3)c2)CC1 | ? | ? | -4% | . | ? | ?
Cc1ccc(NC(=S)N(CCCN2CCOCC2)Cc2cccs2)c(C)c1 | ? | -1% | 19µM* | -12 | -10% | 2%
Nc1c(SCCC(=O)O)ccc2c1C(=O)c1ccccc1C2=O | 35µM* | ? | -5% | -87* | ? | 40µM*
CC(C)c1cnc2c(c1SCC(=O)c1ccc(Cl)cc1)c(=O)n(C)c(=O)n2C | -9%[59 µM] | 14%[57 µM] | . | . | -27% | -4%
COc1cccc(C(=O)Nc2cccc(OCc3cc(=O)n4cc(C)ccc4n3)c2)c1 | -3%[59 µM] | 23%[57 µM] | . | . | -15% | 3%
CCCC(=O)Nc1sc(Cc2ccccc2)c(C)c1C(N)=O | 3.5µM* | ? | 5.3µM* | -9 | -23% | -26%
CCOC(=O)c1[nH]c2c(c1C)C(=O)CC(c1ccco1)C2 (stereo not drawn) | ? | -15% | -25% | -68* | 56µM* | 45µM*
Cc1cc(C)nc(NS(=O)(=O)c2ccc(NC(=O)c3ccc(S(=O)(=O)N4CC(C)OC(C)C4)cc3)cc2)n1 (stereo not drawn) | 8.9µM* | 22% | -5% | -11 | -12% | 4%
O=[N+]([O-])C(=C1NCCN1)C(Cl)=C(Cl)Cl | 56µM* | 44% | 0% | 3 | 11% | -11%
O=C(CS(=O)(=O)c1cccc2nsnc12)N1CCN(c2ccc(F)cc2)CC1 | 21%[59 µM] | 25%[57 µM] | . | . | -12% | 0%
C=CC(=O)c1ccc(CCCCCC)cc1 | 11µM* | . | . | . | . | .
COc1ccccc1OCC(=O)Nc1c(C(=O)c2ccc(F)cc2)oc2ccccc12 | -3%[59 µM] | 17% | . | . | -5% | -1%
C=CCOc1cccc(C2C(C(=O)c3ccco3)=C(O)C(=O)N2Cc2ccco2)c1 (stereo not drawn) | 45µM* | 5% | -23% | 6 | -36% | -37%
CCn1c(SCC(=O)N2CCCC(C)C2)nnc1-c1ccco1 (stereo not drawn) | 69% | -6% | -8% | 7 | -18% | 5%
Cc1nnc(N2C(=O)C(O)=C(C(=O)c3ccco3)C2c2cccc3ccccc23)s1 (stereo not drawn) | 50µM* | 0% | -15% | -2 | -24% | -26%
Fc1ccc([C@@H]2Nc3ccccc3[C@@H]3C=CC[C@@H]32)cc1 | 2.2µM* | 16% | . | . | ? | -35%
CCCc1cc(C(=O)Nc2sc3c(c2C#N)CCC3)no1 | 40µM* | -11% | 19µM* | -23 | -4% | 1%
N#C/C(=C\c1ccccc1)C(=O)Nc1nncs1 | 50µM* | 35% | -7% | -25 | 2% | -20%
CC1CCC2(C1)N=C(Nc1nc3ccccc3o1)NC1=C2C(=O)CCC1 (stereo not drawn) | . | . | . | . | 56µM* | .
O=C1COc2ccc(C(=O)COC(=O)c3cc(S(=O)(=O)N4CCOCC4)ccc3F)cc2N1 | -2% | -6% | -1% | -22 | -25% | ?
Cc1c(C)n(Cc2ccccc2)c2ccc(C(=O)NCCN3CCOCC3)cc12 | ? | 7% | -4% | 2 | ? | ?
COCCNC(=O)C[C@@H]1C[C@H]2c3cc(NC(=O)Nc4ccc(F)cc4)ccc3O[C@H]2[C@H](CO)O1 | . | . | -9% | 6 | . | .

Screening results: PubChem BioAssay, National Center for Advancing Translational Sciences (NCATS)
